Among the data in PubChem BioAssay (Tox21) are outcome, max response and Potency values, retold here.

Unmarked numbers belong to inactive results. Inconclusive results are not listed. The source made the active and inactive calls. The call rests on the fitted dose curve; in most records, active means well fitted curve in the direction sought with a large enough effect in the repeat runs; inconclusive means weak or mixed curves; inactive means no such curve, though single readings can be large; an effect the other way counts as inactive or inconclusive.

A short description of assay [1]: qHTS RealTime-Glo MT Cell Viability Assay in HepG2 cells - 8 hour (AID 1224873). Further: nearly all actives have a fitted effect of over 55% in size. In short, it runs like this:
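Real-time viability: cells seeded at 600 per well together with NanoLuc and cell-permeant prosubstrate, compounds added after 5 h incubation. Luminescence tracked at 0, 8, 16, 24, 32 and 40 h of exposure.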
In general terms: qHTS replaces the single test concentration by a dilution series.

The nature of assay [2]: qHTS RealTime-Glo MT Cell Viability Assay in HEK293 cells - 40 hour (AID 1224874). Further: nearly all actives have a fitted effect of over 50% in size. Further: potency means the concentration at half of the fitted maximal effect. The conditions noted are these: RealTime-Glo luminescence; max response: stronger effect = lower value. In short, it runs like this:
(§1)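 600 cells/well were plated with the nonlytic NanoLuc/prosubstrate reagent, pre-incubated 5 h, then given 23 nL of compound in DMSO. Incubation at 37 C for 40 h, with luminescence from viable-cell-reduced substrate read repeatedly from 0 h.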

Assay [3] is described as follows: A CellTox Green Cytotoxicity Assay to monitor cytotoxicity in HepG2 cells - 16 hour (AID 1224876). Further: nearly all actives have a fitted effect of over 45% in size. In short, it runs like this:
(§2)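 HepG2 cells, 600/well, preincubated 5 h with CellTox Green dye, then exposed to Tox21 compounds in DMSO at 37 C for up to 40 h. Dead-cell DNA fluorescence read at the indicated time point.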

A short description of assay [4]: qHTS RealTime-Glo MT Cell Viability Assay in HepG2 cells - 32 hour (AID 1224877). Further: nearly all actives have a fitted effect of over 55% in size. An outline of the steps: (§3)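 HepG2 cells (600/well) were dispensed with RealTime-Glo reagents, incubated 5 h at 37 °C, then treated with compounds in DMSO for up to 40 h. Nonlytic NanoLuc luminescence reflecting viable cells was read at each stated time point.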
Assay [5] in a line: A CellTox Green Cytotoxicity Assay to monitor cytotoxicity in HepG2 cells - 24 hour (AID 1224878). Further: nearly all actives have a fitted effect of over 45% in size. In short, it runs like this: as §2
A short description of assay [6]: A CellTox Green Cytotoxicity Assay to monitor cytotoxicity in HepG2 cells - 40 hour (AID 1224879). Further: nearly all actives have a fitted effect of over 40% in size. An outline of the steps: as §2
Assay [7] is described as follows: A CellTox Green Cytotoxicity Assay to monitor cytotoxicity in HepG2 cells - 0 hour (AID 1224882). Further: nearly all actives have a fitted effect of over 35% in size. In short, it runs like this:
as §2

Assay [8] in a line: A CellTox Green Cytotoxicity Assay to monitor cytotoxicity in HepG2 cells - 32 hour (AID 1224883). Further: nearly all actives have a fitted effect of over 50% in size. In short, it runs like this: as §2
A short description of assay [9]: A CellTox Green Cytotoxicity Assay to monitor cytotoxicity in HEK293 cells - 8 hour (AID 1224884). Further: nearly all actives have a fitted effect of over 35% in size. An outline of the steps: (§4)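 HEK293 cells, 600/well, were preincubated 5 hours and then exposed to compounds at 37 C for up to 40 hours. A cell-impermeant cyanine dye staining dead-cell DNA was read by fluorescence at 0, 8, 16, 24, 32 and 40 h time points.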
Assay [10] is described as follows: qHTS RealTime-Glo MT Cell Viability Assay in HepG2 cells - 16 hour (AID 1224885). Further: nearly all actives have a fitted effect of over 50% in size. In short, it runs like this: as §3
The nature of assay [11]: A CellTox Green Cytotoxicity Assay to monitor cytotoxicity in HepG2 cells - 8 hour (AID 1224890). Further: nearly all actives have a fitted effect of over 45% in size. An outline of the steps:
as §2

Assay [12] is described as follows: A CellTox Green Cytotoxicity Assay to monitor cytotoxicity in HEK293 cells - 40 hour (AID 1224871). Further: nearly all actives have a fitted effect of over 45% in size. Further: potency means the concentration at half of the fitted maximal effect. In short, it runs like this:
as §4

Assay [13] in a line: A CellTox Green Cytotoxicity Assay to monitor cytotoxicity in HEK293 cells - 24 hour (AID 1224875). In short, it runs like this: as §4
Assay [14] can be described thus: qHTS RealTime-Glo MT Cell Viability Assay in HEK293 cells - 0 hour (AID 1224880). In short, it runs like this:
as §1

Assay [15] can be described thus: A CellTox Green Cytotoxicity Assay to monitor cytotoxicity in HEK293 cells - 32 hour (AID 1224881). Further: nearly all actives have a fitted effect of over 40% in size. In short, it runs like this:
as §4

Assay [16] in a line: qHTS RealTime-Glo MT Cell Viability Assay in HEK293 cells - 8 hour (AID 1224887). Further: nearly all actives have a fitted effect of over 50% in size. Further: potency means the concentration at half of the fitted maximal effect. In short, it runs like this:
as §1

The nature of assay [17]: A CellTox Green Cytotoxicity Assay to monitor cytotoxicity in HEK293 cells - 16 hour (AID 1224888). Further: nearly all actives have a fitted effect of over 35% in size. In short, it runs like this: as §4
Assay [18] is described as follows: qHTS RealTime-Glo MT Cell Viability Assay in HepG2 cells - 0 hour (AID 1224889). Further: nearly all actives have a fitted effect of over 50% in size. In short, it runs like this: as §3
Assay [19] is described as follows: qHTS RealTime-Glo MT Cell Viability Assay in HEK293 cells - 24 hour (AID 1224886). Further: nearly all actives have a fitted effect of over 50% in size. Further: potency means the concentration at half of the fitted maximal effect. In short, it runs like this:
(§5)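 HEK293 cells seeded with NanoLuc/prosubstrate reagent, rested 5 h at 37 C, then dosed and kept at 37 C up to 40 h. Nonlytic real-time luminescence from viable cells read at 0, 8, 16, 24, 32 and 40 h.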

Assay [20] in a line: qHTS RealTime-Glo MT Cell Viability Assay in HEK293 cells - 16 hour (AID 1224872). Further: nearly all actives have a fitted effect of over 50% in size. Further: potency means the concentration at half of the fitted maximal effect. In short, it runs like this:
as §5
On the % scale 0 is the no-effect control and ±100 the full control effect.

For `CC(C)CC(C)(C)C`, the molecule was classed as inactive in [1] and in assay [10]. Besides, the max response in [2] was -17.8%. In addition, the Potency result in [3], in assay [4], in assay [5], in [6], in [7] and in [8] was “inactive” in each case. Also, the Potency result in assay [9] and in assay [11] was “inactive” in each case.
Regarding `O=C(Nc1ccc2c(c1)Cc1ccccc1-2)C(F)(F)F`, the Potency entry in assay [12], in assay [13], in assay [3], in [4], in assay [5] and in [6] was “inactive” each time. Besides, the Potency entry in assay [14], in assay [15], in assay [7], in assay [8], in [9] and in assay [16] was “inactive” throughout. The Potency entry in assay [17], in assay [18] and in assay [11] was “inactive” in each case. Further, the result in [1] and in [10] was inactive.
On to `O=C(OCCCCCOC(=O)c1ccccc1)c1ccccc1`, for which the Potency entry in assay [12], in assay [13], in assay [3], in assay [4], in [5] and in [6] was “inactive” in each case. For the same molecule, the Potency result in [14], in assay [15], in assay [7], in [8], in assay [9] and in assay [18] was “inactive” each time. The Potency entry in assay [11] is “inactive”. Further, the molecule was called inactive in [1] and in assay [10].
Consider `CCCCOC(=O)C(C)Oc1ccc(Oc2ccc(C(F)(F)F)cn2)cc1` (stereo not drawn), for which the Potency result in assay [12], in assay [13], in assay [3], in assay [4], in assay [5] and in assay [6] was “inactive” in each case. The Potency result in assay [14], in [15], in [7], in assay [8], in assay [9] and in assay [18] was “inactive” in each case. Also, the Potency entry in assay [11] was “inactive”. Further, the result in assay [1] and in assay [10] was inactive. Moreover, the max response in assay [2] is -1.23%.
In the case of `O=C(Cl)c1ccc(F)c(Cl)c1`, the Potency entry in assay [12], in assay [13], in assay [3], in [4], in assay [5] and in [6] was “inactive” in each case. Besides, the Potency entry in assay [14], in [15], in assay [7], in assay [8], in [9] and in assay [18] was “inactive” throughout. For the same molecule, in assay [11], the Potency result was “inactive”. Besides, the result in [1] and in assay [10] was inactive. Besides, the max response in [2] is 35.2%.
Take `Nc1ccc(-c2ccc(F)cc2)cc1`: the Potency entry in [12], in assay [13], in assay [3], in assay [4], in [5] and in assay [6] was “inactive” each time. Further, the Potency entry in assay [14], in assay [15], in [7], in [8], in assay [9] and in [19] was “inactive” throughout. Moreover, the Potency result in assay [17], in assay [18] and in assay [11] was “inactive” throughout. The result in [1] and in [10] was inactive. The max response in assay [2] was -22.4%.
Turning to `O=c1c2ccccc2oc2ccccc12`, the molecule was classed as inactive in [1] and in assay [10]. The max response in assay [2] was -17.5%. Also, the Potency entry in assay [13], in assay [3], in assay [4], in assay [5], in assay [6] and in assay [14] was “inactive” throughout. Further, the Potency entry in assay [7], in assay [8], in [9], in assay [19], in [17] and in assay [18] was “inactive” each time. In assay [11], the Potency entry is “inactive”.
With `COC(=O)C(C)(C)C`, the Potency result in assay [12], in [13], in assay [3], in [4], in [5] and in [6] was “inactive” throughout. Moreover, the Potency result in assay [14], in assay [15], in assay [7], in assay [8], in assay [9] and in assay [16] was “inactive” each time. The Potency entry in assay [17], in assay [18] and in [11] was “inactive” in each case. Also, the call in assay [1] and in assay [10] was inactive. Besides, the max response in assay [2] is -22.6%.
In the case of `O=C(OCCN1CCOCC1)c1cccnc1Nc1cccc(C(F)(F)F)c1`, the Potency entry in [12], in assay [13], in assay [3], in assay [4], in assay [5] and in assay [6] was “inactive” each time. Also, the Potency result in assay [14], in [15], in assay [7], in assay [8], in assay [9] and in assay [16] was “inactive” in each case. The Potency result in assay [18] and in assay [11] was “inactive” in each case. The molecule was classed as inactive in [1] and in assay [10].
For `Clc1ccccc1-c1nc(-c2ccncc2)no1`, the Potency result in assay [12], in [13], in assay [3], in [4], in [5] and in assay [14] was “inactive” throughout. Besides, the Potency entry in assay [15], in [7], in [8], in assay [9], in assay [16] and in assay [17] was “inactive” throughout. Further, in [11], the Potency result was “inactive”. For the same molecule, the molecule was classed as inactive in assay [1] and in assay [10].
For `CC(=O)c1ccc(Cl)c(Cl)c1Cl`, the Potency result in assay [20], in assay [3], in [4], in [5], in assay [6] and in [14] was “inactive” each time. Further, the Potency entry in [7], in assay [8], in [9], in assay [19], in assay [16] and in assay [17] was “inactive” in each case. The Potency entry in assay [11] was “inactive”. Further, the call in assay [1] and in [10] was inactive. In addition, the max response in assay [2] was -19.2%.
On to `CCn1nc(Cc2ccccc2)cc1C1CCN(C[C@H]2C[C@H](N(C)[C@@H](C(=O)O)C(C)C)C[C@@H]2c2cccc(F)c2)CC1`, for which the Potency entry in [12], in assay [13], in assay [3], in [4], in assay [5] and in [14] was “inactive” throughout. The Potency result in [15], in assay [7], in [9] and in assay [11] was “inactive” in each case. For the same molecule, the molecule was called inactive in assay [1] and in assay [10].
On to `COc1ccc(C(=O)Nc2ccccc2)cc1[N+](=O)[O-]`, for which the Potency in assay [20], in assay [2], in assay [19] and in assay [16] was 24.7 µM (active) throughout. Moreover, the molecule was classed as inactive in assay [1] and in [10]. In addition, the Potency result in assay [3], in [4], in [5], in [6], in assay [14] and in [7] was “inactive” throughout. The Potency entry in [8], in assay [9], in assay [17] and in assay [11] was “inactive” throughout.
In the case of `N#Cc1ccc(CC(=O)c2cccc(C(F)(F)F)c2)cc1`, the Potency result in [12], in [13], in [3], in [4], in assay [5] and in [6] was “inactive” in each case. The Potency result in assay [14], in [15], in assay [7], in [8], in [9] and in assay [17] was “inactive” in each case. Also, the Potency entry in assay [18] and in [11] was “inactive” in each case. The molecule was classed as inactive in [1] and in assay [10].
For the molecule `c1ccc(CCNc2nc(-c3ccccc3)cs2)cc1`, the Potency entry in assay [20], in assay [4], in [6], in assay [14], in [9] and in assay [19] was “inactive” in each case. For the same molecule, in assay [18], the Potency entry is “inactive”. Moreover, the call in assay [1] and in assay [10] was inactive. The max response in assay [2] is -22.9%.
With `O=C(O)c1c2ccccc2cc2ccccc12`, the Potency in assay [12] was 34.6 µM (active); in [2] it was 38.8 µM (active). Moreover, the molecule was called inactive in [1] and in [10]. Besides, the Potency result in [13], in assay [3], in assay [4], in [5], in assay [6] and in assay [14] was “inactive” in each case. Further, the Potency entry in [7], in assay [8], in [9], in assay [16] and in [11] was “inactive” in each case.
